In the library only some 32% were active in any assay of this set; here they are far more common.
CYP2C9 inhib = human CYP2C9 inhibition; inhibition, % at 5 µM; CYP2C9 Supersomes, luciferin-H conversion, luminescence; hit rate 20% among 96,000; AID 777;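 active means blocking of liver enzyme CYP2C9 beyond about 50% at 5 µM, limit read from the data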
CYP2C19 inhib = human CYP2C19 inhibition; hit rate 21% among 96,000; inhibition, % at 5 µM; P33261; CYP2C19 Supersomes, luciferin-H EGE luminescence, 30 min;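 active means CYP2C19 inhibition above a set limit at 5 µM in the primary screen, cut at about 50% in these data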;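 further: plate controls were negative control wells for no effect and 2.5 mM tranylcypromine positive control for full effect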
Target sequence (P33261 whole entry, looked up): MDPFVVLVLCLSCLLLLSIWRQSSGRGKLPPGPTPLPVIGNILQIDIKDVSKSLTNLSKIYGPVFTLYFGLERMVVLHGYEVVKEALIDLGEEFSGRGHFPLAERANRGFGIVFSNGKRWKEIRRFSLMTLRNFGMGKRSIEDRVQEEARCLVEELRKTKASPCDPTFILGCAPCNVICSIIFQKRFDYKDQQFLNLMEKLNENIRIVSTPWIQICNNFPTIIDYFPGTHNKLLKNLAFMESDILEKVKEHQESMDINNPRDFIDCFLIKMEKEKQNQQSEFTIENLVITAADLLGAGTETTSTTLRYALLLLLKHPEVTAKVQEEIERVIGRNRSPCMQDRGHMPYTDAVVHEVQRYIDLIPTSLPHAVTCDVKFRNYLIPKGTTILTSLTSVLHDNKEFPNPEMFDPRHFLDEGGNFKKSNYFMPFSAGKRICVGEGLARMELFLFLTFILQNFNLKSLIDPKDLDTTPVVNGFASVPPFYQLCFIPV
CYP2C19 activ = increases human CYP2C19 enzyme activity; P33261; recombinant CYP2C19, luciferin-H EGE luminescence; stronger effect = higher value; 0 = fully inhibited enzyme, 1 = untreated enzyme; activation factor at 5 µM; 96,000 tested, under 10 active; AID 1025;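 active means activation factor of at least 2 at 5 µM in the primary screen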;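 further: 0 = wells with 2.5 mM tranylcypromine and 1 = vehicle-only wells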
PostGolgi ctrl = growth of the yeast control strain, post-Golgi counter-screen. efflux-deficient yeast background strain, growth absorbance A615, 16 h. inhibition, % at 10 µM. hit rate 5% among 98,000
PostGolgi yeast = growth inhibition of a yeast mutant, post-Golgi transport screen; post-Golgi transport phenotypic cell assay; inhibition, % at 10 µM; hit rate 0.9% among 98,000; AID 739;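 further: yeast cells grown in 1536-well plates; yeast grown about 18 h at 30C before absorbance read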
CYP2C9 act = activators of human CYP2C9; hit rate 1.4% among 96,000; activation factor at 5 µM; P11712; recombinant CYP2C9, luciferin-H conversion, luminescence; stronger effect = higher value; factor 1 = untreated enzyme, 0 = blocked;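 active means activation factor of 2 or more for CYP2C9 at a 5 µM dose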;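 further: 0 = sulfaphenazole-blocked wells and 1 = vehicle-only wells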
* = called active by the depositor; . = not tested or not shown. Unless noted, no stated cut-off is given here; in the data, active means inhibition above about 30%; inactive means the rest.

SMILES	CYP2C9 inhib	CYP2C19 inhib	CYP2C19 activ	PostGolgi ctrl	PostGolgi yeast	CYP2C9 act
COc1cc(C)c(N)cc1C(C)C	57*	88*	0.1	-5	-1	0.4
CCOC(=O)c1cc2n(n1)C(C(F)(F)F)CC(C)N2 (stereo unspecified)	2	35	0.6	3	10	1
COc1ccc(-n2nnc3c(SCC(=O)OCc4ccccc4)ncnc32)cc1	1	-4	1	2	1	1
Cc1ccccc1/C=c1\s/c(=C\C(=O)C(C)(C)C)[nH]c1=O	9	1	1	10	-8	0.9
CC(C)(C)CC(=O)Nc1ccc(Nc2ccccc2)cc1	39	13	0.9	-4	3	0.6
O=C1NC(=S)SC1=C1CCCC1	74*	29	0.7	56*	23	0.3
NC(=O)c1ccc(OCC(F)(F)C(F)(F)C(F)(F)C(F)(F)C(F)(F)C(F)F)cc1	42	55*	0.4	28	-10	0.6
O=C1CSC(=O)N1CC(O)COc1ccc(Cl)cc1 (stereo unspecified)	23	54*	0.5	10	-4	0.8
Clc1ccc(CSc2nnnn2-c2ccc3c(c2)OCO3)c(Cl)c1	88*	89*	0.1	13	2	0.1
O=C(CN(c1ccccc1)S(=O)(=O)c1ccccc1[N+](=O)[O-])NN=C1CCCCCCC1	35	64*	0.4	3	-7	0.6
O=S(=O)(NC1CCCC1)c1ccccc1Cl	.	.	.	3	-10	.
CCN1CCN(c2nc(SC)nc3sc4c(c23)CC(C)(C)OC4)CC1	57*	43	0.6	1	4	0.4
CCS(=O)(=O)c1ccc(C(=O)Nc2cccc(Cl)c2)c(Cl)c1Cl	-30	0	1	-5	3	1.3
Cc1ccc(C(=O)N2CCN(c3ccccc3)CC2)cc1S(=O)(=O)N1CCCC1	84*	78*	0.2	12	4	0.2
CCn1cc(C(=O)NCCCOC)c(=O)c2cc(S(=O)(=O)N(C)C3CCCCC3)ccc21	76*	26	0.7	19	-13	0.2
O=C(NCc1cccnc1)c1cc(-c2ccco2)on1	34	9	0.9	9	5	0.7
COCCNc1nc2c(c(=O)n(C)c(=O)n2C)n1Cc1cccc(C(F)(F)F)c1	6	24	0.8	4	-8	0.9
O=C(CN(C1CCCCC1)S(=O)(=O)c1ccc(Cl)cc1)N1CCOCC1	27	3	1	9	2	0.7
CC1CCCC(NC(=O)c2ccc(CNc3c(N4CCCC4)c(=O)c3=O)cc2)C1C (stereo unspecified)	-1	0	1	3	1	1
CCOC(=O)C(C)Sc1nc2c(c(=O)[nH]c(=O)n2C)n1Cc1ccc(Cl)cc1 (stereo unspecified)	20	11	0.9	32*	3	0.8
Clc1ccc(OCCCc2nc(-c3cccnc3)no2)c(Cl)c1	30	11	0.9	34*	-3	0.7
Cn1nc(-c2ccccc2)c(-c2nc(-c3ccccc3Cl)no2)c1Cl	42	19	0.8	12	3	0.6
CCCNC(=O)CC1Sc2ccccc2NC1=O (stereo unspecified)	-136	30	0.7	39*	-6	2.4*
C/C(=N\NC(=O)c1[nH]c2c([N+](=O)[O-])cc(C)cc2c1-c1ccccc1)c1cccnc1	30	62*	0.4	12	3	0.7
O=C(COC(=O)c1ccco1)Nc1ccc(Br)cc1	37	25	0.7	17	4	0.6
CCOC(=O)C1CCN(C(=O)CC(NS(=O)(=O)c2ccc(OC)cc2)C(C)C)CC1 (stereo unspecified)	1	2	1	8	-1	1
COc1ccc(-n2c(SCC(=O)N3CCOCC3)nc(O)c(Cc3ccccc3)c2=O)cc1	11	18	0.8	1	2	0.9
Cc1noc(/C=C/N(C)C)c1S(=O)(=O)N1CCCC(C(=O)NCc2cccs2)C1 (stereo unspecified)	68*	30	0.7	5	4	0.3
Cc1ccc(-n2ncc(C#N)c2/N=C/N2CCN(C)CC2)cc1	-7	8	0.9	1	-9	1.1
O=C(Cn1nnc2ccccc2c1=O)Nc1ccc2c(c1)CCC2	34	34	0.7	20	-3	0.7
